Source: PMC5540273 (PLoS ONE, 2017)

Columns and labels:
Conditions in all cases: concentration: 1 μM, replicates: in singlicate; n = 1
JNK2 = test system: T1, JNK2
T1 construct: gene MAPK9

JNK3 = test system: T2, JNK3
T2 construct: gene MAPK10

KIT-autoinhibited = test system: KIT-autoinhibited
KIT = test system: KIT
LATS1 = test system: LATS1
LATS2 = test system: LATS2
LCK = test system: LCK
LIMK1 = test system: LIMK1
LIMK2 = test system: LIMK2
LKB1 = test system: T3, LKB1
T3 construct: gene STK11

LOK = test system: T4, LOK
T4 construct: gene STK10

LRRK2 = test system: LRRK2
LTK = test system: LTK
LYN = test system: LYN
LZK = test system: T5, LZK
T5 construct: gene MAP3K13

MAK = test system: MAK
MAP3K15 = test system: MAP3K15
MAP3K1 = test system: MAP3K1
MAP3K2 = test system: MAP3K2
MAP3K3 = test system: MAP3K3
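Further: KINOMEscan kinase panel screen.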

SMILES	%Inh (JNK2)	%Inh (JNK3)	%Inh (KIT-autoinhibited)	%Inh (KIT)	%Inh (LATS1)	%Inh (LATS2)	%Inh (LCK)	%Inh (LIMK1)	%Inh (LIMK2)	%Inh (LKB1)	%Inh (LOK)	%Inh (LRRK2)	%Inh (LTK)	%Inh (LYN)	%Inh (LZK)	%Inh (MAK)	%Inh (MAP3K15)	%Inh (MAP3K1)	%Inh (MAP3K2)	%Inh (MAP3K3)
Cc1ccccc1COc1cc(-n2cnc3cc(Cl)ccc32)sc1C(N)=O [GW813349]	0%	0%	0%	0%	0%	61%	0%	0%	13%	0%	46%	82%	9%	33%	0%	0%	1%	32%	5%	11%
Nc1nc(-c2ccccc2F)c(-c2ccnc3ccccc23)s1 [GW560459]	87%	87%	0%	9%	0%	0%	11%	1%	0%	0%	0%	8%	22%	0%	30%	23%	0%	3%	0%	0%
COc1ccc(CNC(=O)NC2CCN(c3ccnc(Nc4ccc(F)cc4)n3)C2)cc1 (stereo not drawn) [GSK1379706]	9%	13%	3%	39%	22%	27%	16%	0%	29%	13%	0%	23%	15%	0%	71%	30%	12%	2%	0%	0%
Cn1c(=O)c(F)c(Nc2ccc(I)cc2F)c2c(=O)n(OC[C@H](O)CO)cnc21	0%	0%	0%	7%	18%	0%	1%	14%	26%	0%	2%	0%	20%	14%	0%	0%	0%	0%	0%	4%
COc1cc2ncn(-c3cc(OCc4ccncc4)c(C(N)=O)s3)c2cc1OC [GSK336313]	12%	1%	0%	18%	0%	8%	30%	2%	18%	0%	0%	0%	2%	0%	0%	23%	11%	25%	0%	0%
CCS(=O)(=O)c1ccc(OC)c(Nc2ncc(-c3ccc(F)cc3)o2)c1.Cl [GW591947]	21%	0%	0%	17%	0%	0%	13%	0%	0%	0%	0%	0%	0%	0%	0%	80%	0%	0%	0%	0%
Cc1nnc(-c2ccc(C)c(-c3ccc(C(=O)O)cc3)c2)o1 [GW608005]	0%	0%	0%	0%	0%	0%	0%	4%	0%	5%	100%	46%	0%	0%	0%	19%	14%	0%	0%	0%
CCC(=O)c1c(-c2ccccc2)c2cc(Cl)ccc2c(=O)n1Cc1cc(S(C)(=O)=O)n(CCC(C)(C)O)n1	99.9%	99.9%	0%	11%	31%	17%	13%	0%	16%	3%	16%	6%	6%	18%	13%	2%	43%	3%	21%	37%
CC(C)(C)c1ccc(C(=O)Nc2cn3cc(-c4ccccc4)ccc3n2)cc1	0%	0%	0%	92.6%	0%	0%	8%	10%	0%	15%	0%	0%	0%	0%	0%	11%	22%	0%	0%	2%
O=C(Nc1ccc2c(c1)OCO2)NC1CCN(c2ccnc(NCc3ccc(F)cc3)n2)CC1 [GSK1379859]	0%	0%	0%	2%	0%	0%	14%	0%	21%	6%	0%	0%	1%	4%	0%	79%	0%	8%	0%	0%
COc1ccc(-c2coc3ccc(-c4nnc(SCc5cccc(C#N)c5)o4)cc23)cc1	17%	14%	1%	21%	29%	11%	11%	26%	0%	0%	4%	0%	0%	0%	9%	36%	0%	7%	24%	12%
O=C1NC(=O)C(c2ccccc2)=C1Nc1cccc(O)c1 [SB-390534]	13%	4%	0%	10%	21%	0%	24%	0%	0%	0%	23%	0%	1%	0%	0%	26%	17%	0%	4%	49%
Cc1c(Cn2c(C)nn3c(=O)cc(N4CCO[C@H](C)C4)nc23)cccc1C(F)(F)F [GSK2373690]	27%	17%	0%	13%	0%	0%	15%	5%	0%	0%	0%	31%	0%	0%	0%	0%	26%	7%	2%	0%
COc1cc(OC)cc(-c2cc3cnc(N)nc3nc2NC(=O)NC(C)(C)C)c1	0%	0%	0%	0%	0%	34%	0%	0%	0%	0%	13%	0%	0%	0%	0%	0%	0%	0%	0%	13%
Cc1nn2c(=O)cc(N3CCOCC3)nc2n1Cc1cccc(Cl)c1Cl [GSK2342769]	15%	5%	0%	10%	0%	0%	5%	0%	0%	0%	0%	22%	0%	0%	0%	20%	9%	17%	16%	0%
Cc1nnc(-c2ccc3ncn(-c4ccc(S(C)=O)cc4)c3c2)o1 (stereo not drawn)	0%	0%	0%	29%	43%	8%	10%	19%	6%	9%	4%	0%	0%	8%	0%	0%	0%	16%	0%	0%
Fc1cccc(CSc2nnc(-c3ccc4c(c3)CCO4)o2)c1	4%	4%	6%	5%	20%	31%	0%	0%	0%	16%	9%	10%	16%	19%	0%	5%	15%	26%	2%	2%
COc1cccc(-n2cnc3c(N)ncnc32)c1 [SKF-97416]	27%	8%	23%	12%	8%	1%	10%	0%	7%	60%	4%	63%	0%	8%	33%	10%	22%	29%	35%	22%
CCC(=O)c1c(-c2ccccc2)c2cc(Cl)ccc2c(=O)n1Cc1cc(C(=O)NC2CC2)n(C)n1	100%	99.8%	0%	58%	19%	1%	0%	0%	0%	9%	19%	3%	16%	0%	31%	32%	11%	9%	10%	12%
CN(C)c1cc(-c2ccc3c(N)n[nH]c3c2)nc(N)n1 [GSK2219329]	11%	4%	81%	7%	0%	2%	17%	0%	14%	0%	0%	0%	4%	0%	10%	16%	0%	0%	0%	0%
COc1cccc(C2=C(Nc3cccc(C(=O)O)c3)C(=O)NC2=O)c1 [SB-390770]	24%	17%	0%	0%	0%	0%	37%	0%	10%	0%	22%	27%	32%	0%	0%	33%	1%	25%	0%	3%

SMILES	%Inh (JNK2)	%Inh (JNK3)	%Inh (KIT-autoinhibited)	%Inh (KIT)	%Inh (LATS1)	%Inh (LATS2)	%Inh (LCK)	%Inh (LIMK1)	%Inh (LIMK2)	%Inh (LKB1)	%Inh (LOK)	%Inh (LRRK2)	%Inh (LTK)	%Inh (LYN)	%Inh (LZK)	%Inh (MAK)	%Inh (MAP3K15)	%Inh (MAP3K1)	%Inh (MAP3K2)	%Inh (MAP3K3)
Cc1cc(Nc2nc(-c3cccc(C)n3)nc3ccccc23)ccn1 [GW872411]	14%	0%	2%	0%	0%	0%	0%	0%	0%	0%	0%	0%	0%	0%	0%	0%	0%	0%	0%	0%
CCC(=O)c1c(-c2ccccc2)c2cc(Cl)ccc2c(=O)n1Cc1cc(S(C)(=O)=O)n(CC(F)F)n1	99.4%	99.4%	0%	5%	0%	0%	0%	0%	0%	0%	0%	0%	0%	0%	0%	14%	2%	0%	0%	0%
Cc1cccc(-c2nc(Nc3ccc4c(cnn4C)c3)c3ccccc3n2)n1 [GW876731]	60%	28%	0%	7%	0%	0%	0%	0%	0%	48%	10%	0%	0%	5%	0%	29%	0%	0%	12%	10%
Cl.c1ccc(Cn2cnc3cc(Nc4ncnc5ccccc45)ccc32)cc1 [GW272142]	7%	0%	4%	0%	0%	0%	25%	0%	4%	0%	0%	0%	0%	0%	22%	0%	0%	5%	0%	0%
CCS(=O)c1ccc(-c2coc3ccc(-c4nnc(C)o4)cc23)cc1 (stereo not drawn)	24%	18%	0%	5%	18%	0%	5%	0%	0%	29%	17%	5%	0%	0%	34%	15%	0%	3%	8%	20%
Cc1ccc(Oc2ccc(Nc3ncnc4cc[nH]c34)cc2C)cn1	44%	57%	12%	16%	26%	44%	3%	4%	0%	11%	1%	0%	0%	0%	40%	25%	38%	0%	4%	30%
Nc1nc(N)c2nc(-c3ccccc3)[nH]c2n1 [SKF-12778]	14%	8%	5%	21%	0%	0%	19%	0%	3%	0%	14%	18%	5%	3%	0%	3%	12%	9%	26%	13%
COc1cccc(C2=C(N(C)c3ccccc3)C(=O)NC2=O)c1 [SB-334865]	14%	0%	0%	0%	3%	0%	16%	0%	0%	0%	0%	0%	0%	0%	32%	24%	0%	1%	4%	0%
O=C(Nc1n[nH]c2nc(-c3ccccc3)c(Cl)cc12)C1CC1 [SB-734909]	32%	29%	0%	51%	0%	24%	3%	9%	12%	37%	21%	0%	0%	0%	0%	3%	60%	37%	14%	33%
CN1C(=O)C(Nc2cc(Cl)c(O)c(Cl)c2)=C(c2ccc(Cl)cc2)C1=O [SB-404321]	19%	15%	26%	0%	0%	0%	0%	0%	0%	32%	0%	0%	0%	24%	6%	0%	0%	0%	0%	0%
FC(F)(F)c1ccc(-c2ncn(CCCN3CCOCC3)c2-c2ccncc2)cc1 [SB-217780]	53%	55%	0%	20%	0%	27%	0%	0%	0%	23%	10%	0%	23%	3%	0%	29%	7%	12%	8%	0%
Nc1ncnc2c1ncn2-c1ccc(Cl)cc1 [AH2635]	0%	0%	0%	65%	0%	24%	24%	0%	6%	10%	0%	0%	14%	0%	27%	8%	0%	0%	0%	0%
CCC(=O)c1c(-c2ccccc2)c2cc(Cl)ccc2c(=O)n1Cc1ccc(C(=O)O)cc1	93.4%	94.6%	0%	39%	2%	0%	0%	2%	0%	1%	0%	0%	0%	0%	0%	4%	0%	0%	0%	0%
CCCNC(=O)Nc1ccc(Oc2ncnc3ccn(C)c23)cc1	3%	0%	3%	89%	44%	11%	0%	0%	0%	9%	47%	0%	4%	30%	22%	0%	0%	31%	15%	0%
CCc1ccc(-c2ccc3c(c2)-c2nn(C)cc2S(=O)(=O)N3C)cc1	0%	0%	53%	0%	0%	0%	17%	0%	0%	21%	2%	0%	0%	0%	0%	0%	0%	0%	0%	0%
CCn1c(-c2ccoc2)nc2cnccc21 [SB-733887]	0%	0%	61%	5%	19%	60%	35%	10%	6%	0%	0%	0%	1%	4%	0%	18%	0%	14%	3%	0%
COC(=O)c1c(-c2ccccc2)c2cc(Br)ccc2c(=O)n1Cc1ccc(S(C)(=O)=O)cc1	98.8%	98.6%	6%	54%	31%	30%	0%	0%	0%	0%	6%	11%	9%	14%	33%	34%	26%	27%	0%	32%
Nc1ncnc2c1ncn2-c1cccc(F)c1 [SKF-97560]	18%	36%	25%	39%	0%	42%	20%	20%	22%	4%	0%	31%	0%	0%	13%	0%	0%	16%	3%	5%
CCn1c(-c2nonc2N)nc2ccccc21 [SB-693162/GW549034]	57%	62%	26%	0%	0%	82%	12%	0%	0%	0%	11%	83%	4%	0%	55%	0%	54%	46%	25%	31%
O=C(NCCNc1ccnc(Nc2ccc(F)cc2)n1)Nc1ccc2c(c1)OCO2 [GSK1379882]	10%	3%	0%	34%	0%	17%	0%	0%	0%	25%	0%	0%	0%	0%	0%	30%	0%	1%	0%	0%
Nc1ncnc2c1ncn2-c1cccc2ccccc12 [SKF-97184]	0%	0%	20%	8%	18%	0%	0%	0%	0%	92.8%	3%	4%	0%	15%	34%	30%	9%	5%	18%	0%
